# Laboratory results published in PubChem BioAssay (NCI).
# Compounds without any hit were thinned out: in the full panel of roughly 79,000, 15% have a hit. A number with no mark means an inactive call. Active and inactive are the calls of the source. Rule as the data show it: active = growth inhibition above about 70%; inactive = the rest.
# Experiments:
# [1] = NCI Yeast Anticancer Drug Screen. Data for the rad50 strain (AID 155);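 also: 0% = growth of vehicle-only cultures of the same strain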; settings: S. cerevisiae rad50 strain growth inhibition; at 50.0 µM; active compounds read high
# How it was run: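 Compounds were tested on a yeast strain with an engineered DNA damage repair alteration; the reported value is growth inhibition normalised to vehicle treatment.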
# [2] = NCI Yeast Anticancer Drug Screen. Data for the mec2-1 strain (AID 157); settings: S. cerevisiae mec2-1 strain, at 50.0 µM, active compounds read high
# How it was run: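 Compounds were applied to mec2-1 yeast cells. Their growth was then compared with that of vehicle-treated cultures to give growth inhibition.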
# [3] = NCI Yeast Anticancer Drug Screen. Data for the sgs1 mgt1 strain (AID 161);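 also: 0% = growth of cultures given vehicle only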; settings: S. cerevisiae sgs1 mgt1 strain, at 50.0 µM, active compounds read high
# How it was run: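 Growth of a repair-deficient yeast mutant was monitored after compound treatment and expressed as inhibition relative to vehicle-treated cultures.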
# [4] = NCI Yeast Anticancer Drug Screen. Data for the cln2 rad14 strain (AID 165);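 also: 0% = growth equal to vehicle treated cultures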; settings: S. cerevisiae cln2 rad14 strain, at 50.0 µM, active compounds read high
# How it was run: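 Strain: cln2 rad14 yeast, altered in cell cycle control and DNA damage repair. Read-out: growth inhibition vs vehicle.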
# [5] = NCI Yeast Anticancer Drug Screen. Data for the bub3 strain (AID 167); settings: S. cerevisiae bub3 mutant strain, at 50.0 µM, active compounds read high
# How it was run: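 Growth of a checkpoint-deficient yeast mutant is measured after compound exposure. Values represent inhibition relative to vehicle.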
# [6] = NCI Yeast Anticancer Drug Screen. Data for the mlh1 rad18 strain (AID 175); settings: S. cerevisiae mlh1 rad18 strain growth inhibition; at 50.0 µM; active compounds read high
# How it was run: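 A repair-deficient yeast strain is exposed to test compound, and growth is scored relative to vehicle-treated controls.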
Structure (SMILES),growth inhibition [1],growth inhibition [2],growth inhibition [3] [%],growth inhibition [4] [%],growth inhibition [5] [%],growth inhibition [6]
CCOC(=O)C(Cc1ccc(N=NN(C)C)cc1)NC(=O)CC1c2ccccc2-c2ccccc21 (stereo not given),13.8%,7.2%,20.7,-6.25,47.6,8.3%
C/C(=N/OC(=O)c1cccc2c(=O)c3ccccc3[nH]c12)[C@H]1CC[C@H]2[C@@H]3CCC4=C/C(=N/OC(=O)c5cccc6c(=O)c7ccccc7[nH]c56)CC[C@]4(C)[C@H]3CC[C@]12C,29.4%,38%,66.5,28.4,48.9,36.5%
CCB1OC2C(COC(C)=O)OC(OC(C)=O)C2O1 (stereo not given),-7.4%,-9.6%,-9.55,-9.25,-6.9,-10.1%
CC(=O)Oc1cccc2c1ccc1nonc12,1.75%,0.35%,-2.2,-49.8,-11.4,-3%
CCOC(=O)C(C#N)C1=CC(=O)C(=O)c2ccc(OC)cc21 (stereo not given),14%,11.3%,-5.5,27.9,-9.95,9.1%
Nc1ncnc2c1S(=O)(=O)NCN2,5.05%,-15.8%,0.45,-17.3,-3.15,-11.7%
CCOC(=O)/C(=C\c1ccc[nH]1)C(=O)c1ccccc1,48%,-5.9%,5,27.6,20.1,9.05%
COc1ccc2nc(NC(=O)C(=O)C(C)C(=O)c3ccc(Cl)cc3)sc2c1 (stereo not given),-10.1%,4.85%,-8.65,-5.9,-2.55,-0.25%
C=C1CCC23CC(CC[C@@H]2[C@@]12C[C@@H](c1ccoc1)OC2=O)OC3=O (stereo not given in full),2.6%,-12.6%,-8.6,-5.1,5.35,1.8%
CCCCCCCC(=O)Nc1nnc(SCCCCCCCCCCSc2nnc(NC(=O)CCCCCCC)s2)s1,-33.5%,-14.9%,-5.55,-52.3,-0.5,-4.45%
OC1c2ccccc2CCCC1N1CCCCC1 (stereo not given),41%,5.35%,27.8,6.75,12.1,16.9%
NC(=O)C1N=NSC1NC(=O)c1ccc([N+](=O)[O-])cc1 (stereo not given),1.8%,-5.6%,-8.9,6.65,-9.15,5.45%
O=C1CC2C(=O)N(Cc3ccccc3)C(=O)C2C(=O)N1 (stereo not given),-3.1%,-12.9%,-5.3,1.85,-3.1,1.25%
NCC(=O)N1CCCC1C(=O)O (stereo not given),-9.8%,-6.3%,-0.7,-24.4,0.05,-6.2%
CC1CCC(=O)NCCCCC(=O)N1 (stereo not given),22.9%,1.85%,25.3,15.6,3.45,26.6%
CN(CCO)CCN1c2ccccc2Sc2ccccc21,-12.7%,-26.3%,-10.2,-13.9,-5.8,-0.65%
CCSc1cc(N)ncn1,-39.6%,-18.6%,-11.5,-4.15,-14,-9.75%
Clc1ccccc1/C=C/c1ccnnc1,15.8%,18.6%,-3.65,7,1.35,12.8%
C=C(C)CN(C#N)CC(=C)C,-15.2%,10.6%,6.35,-17.2,-3.95,3.45%
CCOC(=O)c1ccc(-n2c(SCC)nc3sc(C)c(C)c3c2=O)cc1,-18.9%,-17.8%,-40.5,-38.5,-31.8,-29.3%

Structure (SMILES),growth inhibition [1],growth inhibition [2],growth inhibition [3] [%],growth inhibition [4] [%],growth inhibition [5] [%],growth inhibition [6]
CCC(=O)/C=C/c1ccccc1O,11.6%,9.55%,31.4,17.4,20.4,13.3%
CN(C)C(=O)CC(O)c1ccccc1 (stereo not given),13.9%,-9.95%,1.6,-30.2,-2.55,4.75%
Nc1nc(N)nc(C2C=CCCC2)n1 (stereo not given),-19.6%,1.85%,-13,-32.6,-11.4,-18.1%
CCCCCCCCCCOC1C(C(C)OCCCN(C)C)OC2OC3(CCCCC3)OC21 (stereo not given),91.8% (active),93.3% (active),40.7,16.1,-31.6,86.2% (active)
CC1NC(=O)C2Cc3ccc(O)c(c3)Oc3cccc(c3)C(O)C(C(=O)N2C)N(C)C(=O)C(C)NC(=O)C(Cc2ccc(O)c(O)c2)N(C)C(=O)C(C)NC1=O (stereo not given),6.75%,-19.3%,6.6,6.15,10.7,6.55%
CCCCCCC(=O)C(=O)O,41.4%,37.8%,35.5,3.65,18.9,59.5%
COc1ccc2c(c1OC)C1(CCN(C)C)CC(O)CCC1C=C2 (stereo not given),20.4%,7.95%,5.75,-4.6,13.2,18.1%
CCC(C)OC(=S)S.[Ag] (stereo not given),5.25%,-7.2%,0.7,-9.4,-1.85,10.7%
CCOC(=O)CC(C)C(C(=O)OCC)C(=O)OCC (stereo not given),1.05%,6.15%,-9.15,4.15,23.6,14%
O=S(=O)(OCC1CC2C=CC1C2)c1ccc(Br)cc1 (stereo not given),-15.6%,7.45%,-3.7,6.85,54.9,3.65%
CC(=O)N1C(OC(C)C)CC(C)N1c1ccccc1 (stereo not given),-7.45%,-15.8%,-38.4,3.35,-22.8,-38.3%
COc1ccc(CNc2nc3ccc(C(F)(F)F)cc3nc2-c2ccccc2)cc1OC,-33.8%,3.7%,17.6,6.45,1.05,-11.9%
CC1CCCN(P(c2ccccc2)N2CCCC(C)C2)C1 (stereo not given),25%,4.6%,16.4,15.4,26,13%
Cc1ccc2c(O)c3c(cc2c1O)C(=O)c1ccccc1C3=O,30.2%,0.75%,20.4,21.3,-0.85,31.2%
COC(=O)C1CCC=CC1OC(C)=O (stereo not given),1.65%,-12.6%,2.6,4.45,5.25,3.2%
Cc1cc[n+](C)c(-c2ccccc2)c1,5.65%,-2.25%,7,21.2,5.9,11.6%
O=[N+]([O-])c1ccc(N/N=C/C2CC=CCC2)c([N+](=O)[O-])c1 (stereo not given),7%,-6.8%,-8.55,-13.1,-5.65,5.25%
CCN(S(C)(=O)=O)S(C)(=O)=O,-7.5%,-2.5%,-4.65,-37,9.55,-15.8%
CC1(c2ccccc2)N=C(C(N)=O)c2[nH]cnc2N1 (stereo not given),-11.8%,-41.1%,-29.1,1.85,8.7,-11.8%
CC(=O)Nc1ccn(C2OC(COC(C)=O)C(OC(C)=O)C(OC(C)=O)C2OC(C)=O)c(=O)n1 (stereo not given),0.3%,-14.3%,2.45,-12.1,-4.3,5.55%
